VP16 counter – inhibits Gal4-VP16 luciferase reporter, ROR gamma counter-screen; Drosophila S2 Gal4-VP16 UAS-luciferase, luminescence, 20 h; Potency, µM (doses to about 53.6 µM), for inactives: top-dose activity, negative = inhibition, usual class: inhibitors; actives 3.5% (n = 310,000); AID 2546;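 note: Gal4-VP16 expression switched on by copper sulfate through the metallothionein promoter; nearly all actives have a fitted effect of over 50% in size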
RORgamma inh – ROR gamma (mouse) transcription inhibition | P51450 | Drosophila S2 Gal4-RORgamma UAS-luciferase reporter, 20 h | Potency, µM (titrated, usually from 53.6 µM), without a hit: at the top dose activity change, negative = inhibition, actives largely listed as inhibitors | actives 5.4% (n = 310,000) | AID 2551; note: nearly all actives have a fitted effect of over 60% in size
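Drosophila Schneider cells stably carrying a metallothionein-driven Gal4 DBD–ROR gamma fusion and a UAS-Photinus luciferase reporter were exposed to compound for 1 hr, then induced with copper sulfate (700 uM final) for 20 hr at ambient temperature before luminescence reading.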
NPSR antagonist – antagonists of human neuropeptide S receptor cAMP signaling; Q6W5P4; CHO-NPSR cells, cAMP TR-FRET, antagonist mode; Potency, µM (doses to about 38.3 µM), without a hit: at the highest dose activity change, negative = inhibition, usual class: inhibitors; actives 1% (n = 220,000); AID 1461; note: nearly all actives have a fitted effect of over 50% in size
B2AR arrestin – beta2AR (human) beta-arrestin recruitment activity; actives 0.02% (n = 330,000); P07550; beta-arrestin recruitment to beta2AR, cell-based reporter; Potency, µM (series often up to 46.1 µM), without a hit: at the top dose activation, most hits filed as activators;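 note: 0% = DMSO controls and full agonism = EC100 isoproterenol or metaproterenol; nearly all actives have a fitted effect of over 65% in size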
Target sequence (P07550 whole entry, looked up): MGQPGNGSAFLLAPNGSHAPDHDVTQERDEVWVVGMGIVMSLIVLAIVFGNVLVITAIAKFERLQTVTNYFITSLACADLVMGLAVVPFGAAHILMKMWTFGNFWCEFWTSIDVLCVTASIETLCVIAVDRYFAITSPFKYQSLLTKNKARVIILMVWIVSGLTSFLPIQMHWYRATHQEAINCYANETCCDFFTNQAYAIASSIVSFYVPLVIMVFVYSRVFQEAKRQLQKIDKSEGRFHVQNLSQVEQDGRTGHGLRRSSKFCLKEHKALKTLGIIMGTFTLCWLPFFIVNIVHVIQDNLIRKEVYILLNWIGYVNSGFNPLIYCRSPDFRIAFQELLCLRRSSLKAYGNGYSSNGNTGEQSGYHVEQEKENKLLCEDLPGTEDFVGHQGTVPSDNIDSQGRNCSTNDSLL
Starred values were filed as active, the others as inactive; u = inconclusive; x = no result shown; [ ] = dose if it differs, or a comment. In the library only some 5.7% were active in any assay of this set; here they are far more common. Calls come from the whole dose curve; as a rule, active = well fitted curve in the direction sought with a large enough effect; inconclusive = small, poorly fitted or top-dose-only effect, or another doubt; inactive = no such curve, though single readings can be large; an effect the other way counts as inactive or inconclusive. Unless noted, % is set by controls: 0 for no effect and ±100 for the full control effect; potency is the fitted concentration of half-maximal effect.

SMILES	VP16 counter	RORgamma inh	NPSR antagonist	B2AR arrestin
CCN(CC)C(=O)COc1c(-c2ccco2)oc2ccccc2c1=O	-10%	5%	x	0%
Cc1ccccc1S(=O)(=O)Oc1cccc2c(O)cccc12	u	7.1µM*	x	0%
CC1=NN(C(=O)Cc2ccccc2)C(O)(c2ccccc2)C1 (centres undefined)	3%	13%	7%	-1%
COc1ccc(CCNC(=O)CSc2nn3c(=O)c(C)nnc3s2)cc1OC	2%	-1%	x	-1%
COc1cc(C(CCN2CCN(c3ccccc3)CC2)c2c(OC)cc(OC)c3c(C)cc(=O)oc23)cc(OC)c1OC (centres undefined)	-20%	9%	6.3µM*	-1%
O=[N+]([O-])c1ccc(/C=N/n2cn[nH]c2=S)cc1	u	13µM*	8%	-1%
Cc1cc(C(=O)NNC(=S)Nc2cccc(C(F)(F)F)c2)nn1C	11µM*	16µM*	x	0%
Cc1cc(Nc2ccc(C(C)C)cc2)n2ncnc2n1	u	u	-5%	0%
COc1ccc(C)c(NC(=O)NCCc2cnc[nH]2)c1	0%	15%	x	3%
CC(C)(C)OC(=O)C[C@H]1C/C=C\C[C@@H](CC(=O)NCCO)C(=O)N[C@H](C(C)(C)C)COC1=O	x	x	x	0%
CCn1c(CCc2ccccc2)nc2ccccc21	u	u	x	0%
CCCc1nc2ccccc2n1C(=S)SC	u	11µM*	-14%	0%
CCOC(=O)c1sc(Nc2nc3cc4c(cc3s2)OCO4)cc1C	6.3µM*	5µM*	-23%[46.1 µM]	0%
CCCCn1c(SCC(=O)NCc2ccco2)nc2ccc(N3CCOCC3)cc2c1=O	18µM*	6.3µM*	-17%[46.1 µM]	0%
FC(F)Oc1ccc(NC(=S)NNc2ccnc3cc(Cl)ccc23)cc1	-7%	-3%	-2%	0%
CCCC(C(=O)NC1=NCCS1)c1ccccc1 (centres undefined)	u	11µM*	4%	0%
O=C(NC(=S)Nc1ccc(O)cc1)c1ccccc1Cl	-17%	-41%	-15%	-1%
N#Cc1ncc(-c2ccc3c(c2)OCCOCCOCCOCCO3)nc1C#N	u	13µM*	8%	0%
Cc1cc(C)n(CC(=O)N/N=C/c2cc(Br)cc([N+](=O)[O-])c2O)n1	0.89µM*	0.63µM*	-22%	0%
S=C1NC(c2ccccc2)=CC(c2ccccc2)N1 (centres undefined)	11µM*	3.5µM*	-20%	0%
COc1cc2cc(CN(CCc3cccc(C)c3)C(=S)NCCCN3CCOCC3)c(=O)[nH]c2cc1OC	u	7.1µM*	44%	0%
Cn1nnc(NC(=S)NC(=O)c2cccc3c(Br)cccc23)n1	2.8µM*	0.89µM*	x	0%
COc1cc(OC)c(OC)cc1CNCc1ccco1	-10%	10%	x	-1%
CCOCCc1nnc(NC(=O)C2CC(=O)N(CCc3ccc(F)cc3)C2)s1 (centres undefined)	2%	-3%	x	3%
COC(=O)Cc1ccc(NC(=S)NCc2ccc(OC)cc2)cc1	1%	u	-4%	0%
SMILES	VP16 counter	RORgamma inh	NPSR antagonist	B2AR arrestin
COc1ccccc1Nc1nc(N)nc(CN2CCC(Cc3ccccc3)CC2)n1	u	8.9µM*	-15%[46.1 µM]	1%
O=c1oc(-c2ccccc2)cc(Cl)c1Cl	10µM*	11µM*	x	-1%
CCCCNc1nc(C)nc2c1nc(-c1ccccc1)n2CC1CCCN1CC (centres undefined)	-1%	u	x	x
CCOC(=O)c1ccc(S(=O)(=O)N2CCC(C(=O)O)CC2)cc1	1%	2%	-8%[46.1 µM]	0%
CCCC/C=C/[C@@H](c1ccccc1)C1COC(=O)CC1O (some centres undefined)	-19%	-6%	x	x
CN(C)C(=O)c1ccc(-c2cc(NCc3cccnc3)ncn2)cc1	-8%	-30%	x	x
C/C(=N\Nc1nc(-c2ccccc2O)nc2ccccc12)c1ccccc1	u	4.5µM*	-5%	-1%
COc1ccc(-n2c(C)cc(C(=O)CN3C(=O)c4ccccc4C3=O)c2C)cc1	-11%	u	u	-1%
Cc1[nH]c(=O)[nH]c(=O)c1S(=O)(=O)N1CCCC(C(=O)N2CCN(c3cccc(C(F)(F)F)c3)CC2)C1 (centres undefined)	-10%	u	9%	-2%
CCC(=O)NC(c1ccc(OC)c(OC)c1)c1cc(Cl)c2cccnc2c1O (centres undefined)	-4%	0%	-5%	0%
Cc1[nH]c2ccccc2c1C(=O)C(C)OC(=O)c1ccc([N+](=O)[O-])o1 (centres undefined)	-23%	14µM*	-20%	0%
Cc1ccc(Nc2nc3ccccc3[nH]2)nc1	5µM*	5µM*	-4%[46.1 µM]	0%
COc1ccc(NC(=O)CSc2nc3ccccc3c(=O)n2CCCC(=O)NCC2CCCO2)c(OC)c1 (centres undefined)	-4%	u	x	0%
O=C(/C=C/c1ccccc1)c1ccc2c(c1)OCO2	4%	-22%	2%	4%
Cc1ccc2nc(-c3cc(-c4ccccc4)no3)cn2c1	4µM*	1.4µM*	5%	0%
C/C(CCC(=O)OC[C@@H]1O[C@H](C#Cc2ccccc2)C=C[C@@H]1Oc1ccc(C)cc1)=N/O[C@@H](C)CN1CCCCc2nc(C)c(C)cc21	4%[10 µM]	0%[10 µM]	x	x
CCOc1ccc2nc(N/C(N)=N/C(=S)Nc3cccc(OC)c3)nc(C)c2c1	u	0.79µM*	2%	-1%
C/C(=N\NC(=O)c1ccncc1)c1cccc(NC(=O)c2ccc(C(C)(C)C)cc2)c1	4µM*	4.5µM*	x	0%
O=C(N/N=C/c1cc([N+](=O)[O-])ccc1O)c1c[nH]c2ccccc12	u	5µM*	-1%	0%
COc1ccc(-c2nc(CN3CCCCC3c3nccn3C)c(C)o2)c(C)c1C (centres undefined)	u	4.5µM*	47%	-1%
COc1ccc(C2CC3(CC(C)(C)NC(=S)N3)Oc3cc(O)cc(C)c32)cc1 (centres undefined)	u	u	-22%	u
COc1ccccc1NS(=O)(=O)c1cccc(C(=O)NCC(c2cccs2)N2CCOCC2)c1 (centres undefined)	x	x	x	0%
Cc1ccc(C(=O)Nc2nnc(-c3ccco3)o2)cc1C	0.89µM*	0.63µM*	12%	8%
CCc1cc2c(nc1CC)CCN(CC/C(C)=N/O[C@@H](C)CN1CCCCc3nc(C)c(C)cc31)C2	4%[10 µM]	-1%[10 µM]	x	x
COc1ccc(C(=O)Nc2cc(-c3ccccc3)nn2-c2ccccc2F)cc1	x	x	x	0%
SMILES	VP16 counter	RORgamma inh	NPSR antagonist	B2AR arrestin
COc1ccc(N=CC2=C(O)c3ccccc3C2=O)cc1	u	3.2µM*	-7%[46.1 µM]	0%
COc1cc(NC(C)=O)c2ncccc2c1NC(C)=O	-7%	-21%	15%	8%
C1CCCC1	-2%	9%	x	x
CS(=O)(=O)Nc1cccc(-c2nc(NCc3ccccc3)c3ccccc3n2)c1	-9%	12%	x	x
Cc1cccc(NC(=S)NC(=O)/C=C/c2ccco2)c1	u	4.5µM*	-15%	0%
CCC1(CC)N=C(c2ccccc2)C(=S)N1	11µM*	3.5µM*	3%	0%

Compound activity (PubChem BioAssay)
